Data: PubChem BioAssay AID1159580 (chemical genetic matrix, 2015)
Among all 5,500 compounds or so, about 2,000 (36%) were called active. Inconclusive results (about 18%) are left out. No stated cut-off is given here; in the data, active means normalized growth mostly below about 0.91 (no sharp cut-off); inconclusive means no clear call, values can overlap the other calls; inactive means mostly above about 0.92. Some of the results follow.

Assay: chemical genetic growth profiling, strain panel (AID 1159580);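 further: tested at 20 µM; growth read once vehicle control cultures reached saturation at 30 °C; 1 = growth at the plate median or of vehicle wells; lower values mean less growth of the strain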
Settings: S. cerevisiae deletion strains, growth OD

Measured: normalized growth

COc1ccc2c(c1)c(CC(=O)O)c(C)n2Cc1ccc(Cl)cc1
inactive: locus YAL013W, strain DEP1, active compounds read low 0.994 | locus YAL040C, strain CLN3, active compounds read low 0.96 | locus YCL061C, strain MRC1 (second series), active compounds read low 1 | locus YDR150W, strain NUM1, active compounds read low 1.02 | locus YDR363W, strain ESC2, active compounds read low 0.972 | locus YER002W, strain NOP16, active compounds read low 0.999 | locus YGR078C, strain PAC10, active compounds read low 0.981 | locus YGR229C, strain SMI1, active compounds read low 0.941 | locus YMR307W, strain GAS1, active compounds read low 1 | locus YNL175C, strain NOP13, active compounds read low 0.966 | locus YNL197C, strain WHI3, active compounds read low 0.95 | locus YNL224C, strain SQS1, active compounds read low 0.981 | locus YNL322C, strain KRE1, active compounds read low 0.994 | locus YOR083W, strain WHI5 (second series), active compounds read low 0.953 | locus YPL055C, strain LGE1, active compounds read low 0.996 | locus YPL241C, strain CIN2, active compounds read low 0.994
